Experimental data from article PMC4336329 (PLoS ONE, 2015).
The whole screen tested about 310,000 compounds, of which about 14,000 (4.5%) showed an effect of 50% or more. The effect is printed as a negative number. The sample as a whole holds a higher share of strong results than the screen did.

Target: human ether-à-go-go-related gene (hERG) potassium channel (human, UniProt Q12809)
Assay: primary screen, population patch clamp on CHO cells stably expressing hERG; higher = less effect of the substance
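Also: peak tail current of the secondary pulse compared with the same well before compound.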

Sequence of human ether-à-go-go-related gene (hERG) potassium channel (Q12809 whole entry, looked up): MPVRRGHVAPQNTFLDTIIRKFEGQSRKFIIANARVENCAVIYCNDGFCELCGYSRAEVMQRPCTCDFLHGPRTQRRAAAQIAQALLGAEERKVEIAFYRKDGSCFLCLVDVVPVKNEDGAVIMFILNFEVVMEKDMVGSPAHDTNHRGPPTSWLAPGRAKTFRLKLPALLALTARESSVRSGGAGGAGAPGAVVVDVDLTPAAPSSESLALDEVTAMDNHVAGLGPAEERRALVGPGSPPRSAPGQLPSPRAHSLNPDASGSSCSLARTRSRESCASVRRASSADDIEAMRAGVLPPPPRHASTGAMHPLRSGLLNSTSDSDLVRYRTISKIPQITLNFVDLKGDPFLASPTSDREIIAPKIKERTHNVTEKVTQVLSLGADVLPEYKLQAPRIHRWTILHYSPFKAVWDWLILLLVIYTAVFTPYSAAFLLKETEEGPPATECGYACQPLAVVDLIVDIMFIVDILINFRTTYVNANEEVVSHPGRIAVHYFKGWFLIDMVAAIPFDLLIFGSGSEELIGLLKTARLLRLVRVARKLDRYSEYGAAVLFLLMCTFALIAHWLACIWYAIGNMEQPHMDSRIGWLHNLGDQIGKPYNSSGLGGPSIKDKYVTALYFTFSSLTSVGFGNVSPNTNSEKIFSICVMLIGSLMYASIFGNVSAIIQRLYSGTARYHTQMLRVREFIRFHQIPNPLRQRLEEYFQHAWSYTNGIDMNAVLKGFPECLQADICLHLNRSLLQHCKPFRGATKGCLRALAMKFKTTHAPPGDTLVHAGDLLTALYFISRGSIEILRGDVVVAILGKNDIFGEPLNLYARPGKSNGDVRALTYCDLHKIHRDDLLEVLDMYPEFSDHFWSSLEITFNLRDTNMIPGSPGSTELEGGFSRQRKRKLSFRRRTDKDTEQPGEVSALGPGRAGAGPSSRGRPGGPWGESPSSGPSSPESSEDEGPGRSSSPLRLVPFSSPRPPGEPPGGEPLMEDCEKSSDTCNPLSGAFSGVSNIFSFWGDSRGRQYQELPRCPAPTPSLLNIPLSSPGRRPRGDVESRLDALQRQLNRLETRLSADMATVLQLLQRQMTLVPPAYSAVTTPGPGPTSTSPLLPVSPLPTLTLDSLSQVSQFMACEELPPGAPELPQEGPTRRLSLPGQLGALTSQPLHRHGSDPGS

SMILES	hERG current change (%, negative = inhibition) at 10uM
N#Cc1ccc(S(=O)(=O)N2CCN(c3ncccn3)CC2)cc1	-17.9%
CCCCNC(=O)CCn1nc(-c2ccccc2)ccc1=O	-40%
COCC(=O)N1CCCC(N(C)CCc2ccc(OC)c(OC)c2)C1 (centres unmarked)	8.28%
CCOc1ccc(CN2CCCC(CO)(Cc3ccccc3F)C2)cc1 (centres unmarked)	-64.8%
CC(NC(=O)c1ccccc1C(=O)O)c1ccc(-n2ccnc2)cc1 (centres unmarked)	16%
O=C(CCc1ccc(Oc2cc([N+](=O)[O-])cc([N+](=O)[O-])c2)cc1)N1CCCCCC1	-30.2%
COc1cccc(CC2(CO)CCN(CC3=CC[C@H]4C[C@@H]3C4(C)C)CC2)c1	-44.2%
CCOC(=O)N1CCN(CC(O)COc2ccccc2C(C)CC)CC1.Cl (centres unmarked)	0.934%
Cc1ccc2[nH]c(-c3ccccc3)c(CN3CCCC3)c(=O)c2c1	-12.2%
CCc1ccc(NC(=S)N(CCCN2CCOCC2)Cc2ccccn2)cc1	-56.3%
COc1ccc(-c2nc(CN3CCC(C(=O)NC4CCCC4)CC3)c(C)o2)cc1OC	-36.4%
COc1ccc2c(c1)c(C(=O)CN1CCC3(CC1)OCCO3)c(C)n2Cc1ccccc1	-53%
COc1cccc(N(C(=O)Cn2nnc(-c3cccs3)n2)C(C(=O)NC2CCCCC2)c2ccncc2)c1 (centres unmarked)	8%
O=C(O)C(=O)O.c1ccc(CN2CCN(CCOCCOc3ccc4c(c3)CCC4)CC2)cc1	-5.19%
O=C(NC(=S)Nc1cccc(Cl)c1N1CCCCC1)c1cccs1	22.7%
CCC(C)(C)c1ccc(Oc2cccc(C(=O)O)c2)cc1	11.5%
COCCNC(=O)CSc1ncnc2sc(-c3ccccc3)cc12	2.83%
Cc1ccc(C2c3[nH]c4ccccc4c3C[C@H]3C(=O)N(c4ccccc4C(=O)NCCN4CCOCC4)C(=O)N23)cc1 (some centres unmarked)	-24.9%
CCCS(=O)(=O)c1c(S(=O)(=O)CCC)c2ccccn2c1C(=O)OC	-7.5%

SMILES	hERG current change (%, negative = inhibition) at 10uM
COc1cccc(-c2cc(C(F)(F)F)nc(NCc3ccco3)n2)c1	18.8%
CCOc1ccccc1N(CC(=O)NC1CCCC1)C(=O)CNC(=O)c1cccs1	-3.75%
CCCCOc1ccc(/C=C/C(=O)OCC(=O)N2CC(=O)Nc3ccccc32)cc1OCC	21.2%
COC(C/C=C\[C@@H](O)[C@H](C)OCc1ccccc1)OC	25.7%
Cc1c(C(=O)NNC(=O)c2ccncc2)oc2ccc(Br)cc12	-68.5%
O=C(Cn1c(=O)cnc2ccccc21)N1CCCc2ccccc21	10.8%
O=C(Nc1ccc(OC(F)F)cc1)c1cc(S(=O)(=O)N2CCCCC2)ccc1N1CCOCC1	-65.8%
O=C(c1cc(COc2ccc(F)cc2Cl)on1)N1CC[C@@H]2CCCC[C@H]2C1	12.6%
C=CCC(O)(CC=C)CNC(=O)c1ccc(OC)c(OC2CCN(C(C)=O)CC2)c1	14.9%
COc1cc(-c2c(-c3cc(OC)c(OC)c(OC)c3)noc2C)ccc1F	13.6%
Cc1cc(Br)cn2ccnc12	-6.51%
C/[N+]([O-])=C\c1coc2ccccc2c1=O	-1.4%
Cc1ccc(-c2nnc(N3CC(C)OC(C)C3)c3ccccc23)cc1 (centres unmarked)	-20.6%
NC(=O)[C@@H]1CCCN1Cc1nc(Cc2cccc(C(F)(F)F)c2)no1	8.45%
Clc1ccc2c(N3CCOCC3)ccnc2c1	-17.1%
Cc1ccc(N=C2NC(=O)C(CO)(CO)S2)cc1	16.1%
Cn1cc([N+](=O)[O-])c(C(=O)N/N=C/c2cc3c(cc2Br)OCO3)n1	3.63%
Cc1ccc(OCCCNCCO)c(Br)c1.O=C(O)C(=O)O	-10.5%
CCOc1ccc(Br)cc1S(=O)(=O)N1CCC(C(N)=O)CC1	-8.56%

SMILES	hERG current change (%, negative = inhibition) at 10uM
Cl.OCCN(CCO)CC(O)COc1ccc2c(c1)OCO2 (centres unmarked)	2.18%
COc1ccc(CC2(CO)CCN(Cc3cnn(-c4ccccc4OC)c3)CC2)cc1	-64.8%
COc1ccc(O)c(-c2cc(-c3ccccc3[N+](=O)[O-])[nH]n2)c1	-11.7%
N#Cc1ccc(C(=O)Nc2ccc(S(=O)(=O)NC3=NCCCCC3)cc2)cc1	-1.54%
COC(=O)C(c1ccccc1)N1CCCCCC1.Cl (centres unmarked)	10.8%
Cc1cc(C)cc(NC(=O)COC(=O)CN=C2NS(=O)(=O)c3ccccc32)c1	15.6%
CC1(C)N=C(/C=N/O)CN1O	11.7%
CCCCCc1cc(=O)oc2c(C(CCN3CCCCC3)c3ccc4c(c3)OCO4)c(OC)cc(OC)c12 (centres unmarked)	-54.3%
CCOC(=O)c1ccc(NC2c3ccccc3C(=O)N2c2ccccn2)cc1 (centres unmarked)	9.93%
OC1(Cc2cc(-c3ccccc3)no2)CCN(CCCc2ccccc2)CC1	-77%
O=C(CCNS(=O)(=O)c1ccccc1)OCC(=O)c1ccc(Cl)cc1	-30%
O=C(COc1ccccc1)NCc1ccccc1	4.64%
CC(C)C(CCNC1CCN(C)CC1)c1ccc(Cl)cc1 (centres unmarked)	11.3%
COCCCn1c(SCC(=O)Nc2ccc(C(C)=O)cc2)nc2ccccc2c1=O	-51.5%
Cc1c(C)c2ccc(OCC(=O)N3CCN(c4ccc(F)cc4)CC3)c(C)c2oc1=O	2.26%
CCCCn1c(CN2CCN(c3cccc(Cl)c3)CC2)nc2c1c(=O)[nH]c(=O)n2C	5.59%
CC(=O)Nc1cccc(C(=O)OC(C)C(=O)N2CCc3ccccc32)c1 (centres unmarked)	-33.2%
COc1ccc(OCC(=O)N2CCN(C(C)C)CC2)cc1.O=C(O)C(=O)O	6.62%
